# Screening results (PubChem)
# Sampled rows, rich in hits. Any-hit rate of the full collection: about 7.4%.
# SMN2 splice up: enhancers of SMN2 splice variant expression; HEK293 SMN2-luciferase splicing reporter, luminescence, 30-36 h; Potency, µM (top dose mostly 46.1 µM), inactives show at the highest dose activity change, positive = activation, hits mostly activators; actives 2.8% (n = 210,000); note: % of control where 0% means no effect; nearly all actives have a fitted effect of over 55% in size
#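 qHTS luciferase splicing reporter: luminescence rises when SMN2 exon 7 is included in transfected HEK293 cells. Compound exposure lasted 30-36 h at 37C, with 4.5 mM final sodium butyrate as control, followed by a ONE-Glo read.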
# Rab9 prom act: Rab9 promoter activation. Huh7 Rab9 promoter-luciferase reporter, luminescence, 24 h. Potency, µM (top dose mostly 9.22 µM), for the others: at the highest dose activation, negative = inhibition, actives largely listed as activators. actives 2.8% (n = 320,000); note: % of control where 0% means no effect; nearly all actives have a fitted effect of over 60% in size
#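 Cells were plated at 1500 per well in reduced-serum medium with 10% FBS and left 2 h. Compound in DMSO was then added for 24 h at 37 °C. Reporter signal was read by luminescence after 10 min with luciferase detection reagent.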
# NPC1 promoter act: activators of NPC1 promoter; actives 2.4% (n = 320,000); Potency, µM (series often up to 9.22 µM), for inactives: top-dose activation, actives largely listed as activators; Huh7 NPC1 promoter luciferase reporter, 24 h; note: % of control where 0% means no effect; nearly all actives have a fitted effect of over 60% in size
#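 Readout is luciferase luminescence, reflecting NPC1 promoter activation in stably transfected Huh7 cells after 24 h compound exposure at 37 °C in reduced-serum medium with 10% FBS.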
# FLuc counter: firefly luciferase modulation, counter-screen for miR-21 project | P08659 | purified FLuc, Km substrates, luminescence inhibition | Potency, µM (titrated, usually from 57.5 µM), inactives show at the highest dose activity change, negative = inhibition, usual class: inhibitors | actives 6.9% (n = 360,000);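 note: plate controls were vehicle for no effect and reference inhibitor for full effect; nearly all actives have a fitted effect of over 55% in size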
# Target sequence (P08659 whole entry, looked up): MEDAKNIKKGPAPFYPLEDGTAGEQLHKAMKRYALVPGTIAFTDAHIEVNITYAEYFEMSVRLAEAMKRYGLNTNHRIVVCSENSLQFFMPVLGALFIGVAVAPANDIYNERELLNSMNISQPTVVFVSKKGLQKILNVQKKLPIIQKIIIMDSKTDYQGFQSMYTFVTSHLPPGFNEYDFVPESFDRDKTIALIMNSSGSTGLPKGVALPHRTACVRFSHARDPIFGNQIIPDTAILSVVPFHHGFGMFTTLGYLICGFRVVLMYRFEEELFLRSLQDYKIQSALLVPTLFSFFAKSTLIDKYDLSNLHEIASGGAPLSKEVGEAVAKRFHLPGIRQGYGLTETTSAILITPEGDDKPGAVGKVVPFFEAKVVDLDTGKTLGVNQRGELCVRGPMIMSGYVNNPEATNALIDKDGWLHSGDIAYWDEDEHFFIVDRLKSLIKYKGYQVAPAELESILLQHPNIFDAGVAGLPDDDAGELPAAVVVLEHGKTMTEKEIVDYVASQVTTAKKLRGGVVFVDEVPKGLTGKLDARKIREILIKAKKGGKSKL
#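 Purified P. pyralis luciferase, 10 nM final, with Km-level 10 uM D-luciferin and 10 uM ATP in 50 mM Tris acetate pH 7.5, 10 mM Mg acetate, 0.01% Tween-20, 0.05% BSA; 6-point qHTS titration about 60 µM downward; luminescence read.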
# ELG1 genotox: inducers of genotoxicity in HEK293T ELG1-luciferase cells; Potency, µM (titrated, usually from 46 µM), inactives show top-dose activity change, positive = activation, most hits filed as activators; HEK293T ELG1-luciferase reporter, luminescence, 16 h; actives 1.3% (n = 330,000); AID 504466; note: % of control where 0% means no effect; nearly all actives have a fitted effect of over 60% in size
#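 Luminescence read-out: rising ELG1-luciferase signal, reflecting elevated ELG1 protein under genetic stress, flags genotoxic compounds. Cells were treated for 16 hr at 37 °C before ONE-Glo detection.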
# The depositor's hits bear a star; u = inconclusive; x = not tested or not shown; [ ] = remark or other dose. Calls come from the whole dose curve; as a rule, active = well fitted curve in the direction sought with a large enough effect; inconclusive = small, poorly fitted or top-dose-only effect, or another doubt; inactive = no such curve, though single readings can be large; an effect the other way counts as inactive or inconclusive. Potency is the fitted concentration of half-maximal effect.
SMILES,SMN2 splice up,Rab9 prom act,NPC1 promoter act,FLuc counter,ELG1 genotox
Cc1ccc(F)cc1NC(=O)CCc1c(C)nn(-c2ccc(N3CCOCC3)nn2)c1C,x,x,x,-15%,x
COc1ccc2cc(CCC(C)=O)ccc2c1,13µM*,u,u,u,x
CC1CC1C(=O)OCC(=O)NC(=O)c1ccccc1 (stereo not drawn),x,-1%,0%,-19%,1%
O=C(NCCN1CCOCC1)c1noc2c1CCc1ccccc1-2,10µM*,2µM*,u,u,16µM*
COc1cc([N+](=O)[O-])ccc1NC(=O)CSc1n[nH]c(C(C)C)n1,-19%,-2%,-2%,0%,-13%
Cc1ccc(C(=O)NCC(=O)OCC(=O)NC2CCS(=O)(=O)C2)cc1C (stereo not drawn),-6%,1%,0%,u,-3%
Cc1ccc(C)c(CSc2c(C(C)C)cnc3c2c(=O)n(C)c(=O)n3C)c1,x,x,x,-12%,x
Cc1cc(C(=O)Nc2ccc(Cl)cc2)c(C)n1-c1ccccc1,x,-28%,-24%,0.048µM*,u
CC1CC1C(=O)Nc1ccc(-c2ccccc2)cc1 (stereo not drawn),13µM*,2.5µM*,3.2µM*,9.5µM*,u
CC(C)(C)C(=O)O/N=C(\N)c1ccc(Br)cc1,x,-6%,1%,21µM*,0%
COc1ccc(-c2cn3cccnc3n2)cc1NC(=O)c1cc(OC)c(OC)c(OC)c1,21%,21%,-2%,21µM*,-6%
N=C1S/C(=C\c2cn[nH]c2-c2ccc(F)cc2)C(=O)N1c1ccccc1F,13µM*,4µM*,3.2µM*,u,10%
Cc1cccc(-n2c(=O)c3c(c4cc(C)ccc4n3C)n(CC(=O)NCC3CCCO3)c2=O)c1 (stereo not drawn),x,x,x,0%,x
COc1ccc(-c2coc3cc(OC)cc(O)c3c2=O)cc1,13µM*,1µM*,0.63µM*,1.5µM*,u
CCS(=O)(=O)N1CCN(c2ccccc2F)CC1,0%,-8%,-3%,-2%,3%
CCOc1ccc(N(CC(=O)NCCSCc2ccccc2Cl)S(C)(=O)=O)cc1,x,1%,2%,3%,-10%
Cc1ccc(Cl)cc1NC(=O)c1cc(-c2ccc3c(c2)OCCO3)on1,x,x,x,1.3µM*,x
O=C(CSC(=S)N1CCCCC1)c1ccccc1,0.56µM*,0.32µM*,0.5µM*,1.2µM*,0.65µM*
Cc1cc(C)nc(NS(=O)(=O)c2ccc(NC(=O)COc3ccc(C(C)(C)C)cc3)cc2)n1,-9%,x,x,11µM*,x
COc1ccc(Cn2c(C(C)C)nc3sc4ccccc4c(=O)c3c2=O)cc1,x,-9%,-3%,5%,-5%
COc1cc(C(=O)NCCN=C2NS(=O)(=O)c3ccccc32)cc(OC)c1OC,x,4%,1%,1%,7%
O=C(COC(=O)C1CC1)Nc1ccc(Oc2ccccc2)cc1,6%,u,-2%,21µM*,-2%
COc1ccc(CNC(=O)c2ccc3nc(CCc4ccccc4)oc3c2)c(OC)c1,x,x,x,-17%,x
O=c1oc(-c2cc3ccccc3o2)nc2sc3c(c12)CCCC3,u,u,u,2.4µM*,14%
C/C(=N\NC(=O)C1=NNC(=O)C1C)c1cccs1 (stereo not drawn),u,4µM*,u,u,u
SMILES,SMN2 splice up,Rab9 prom act,NPC1 promoter act,FLuc counter,ELG1 genotox
Cc1ccc(N=Nc2c(=O)[nH]n3c(C)cc(C)nc23)cc1,-24%,0%,1%,-2%,2%
CC(/C=N/Nc1nc(C)cc(C)n1)=C\c1ccc(C(C)C)cc1,-6%,8%,-4%,19µM*,2%
O=C(Nc1nnc(-c2ccccc2F)s1)C1CCCO1 (stereo not drawn),5µM*,2.5µM*,3.5µM*,15µM*,u
Cc1cccc(Nc2nc(N)nc(CSC(=S)N3CCOCC3)n2)c1,x,u,u,-4%,17%
O=C(Nc1ccc2ccccc2c1)c1ccc(Cl)cc1,x,0.32µM*,0.5µM*,0.54µM*,0.92µM*
CN(C)c1ccc(-c2c(-c3ccc4c(c3)OCO4)noc2-c2ccsc2)cn1,x,9%,10%,u,-1%
c1ccc(-c2ccc(N3CCCC4(CCNCC4)C3)cc2)cc1,-55%,x,x,x,x
